Structures are written as SMILES. Compounds without any hit were thinned out: in the full panel of roughly 83,000, 20% have a hit.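 A percent growth of 40 corresponds to 60% growth inhibition; 0 means no net growth; -100 means all cells died. Active threshold: below 10.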 Activity calls are given as the source filed them.

One assay has as its system LOX IMVI melanoma. Put plainly: NCI-60 one-dose screen, 48 h (100 = growth as untreated, 0 = no growth, -100 = all killed). Conditions: 10 µM unless noted.
With `COc1ccc(NC(=O)c2sc3nc(C)c(C(O)c4ccc(OC)cc4)cc3c2N)cc1` (stereo unspecified), the growth was 40.5% (inactive).
On the same count and under the same terms, under `N#Cc1c(NC(=O)c2cccc(Br)c2)sc2c1CCCC2` stands 80% (inactive); under `Clc1ccc(C2CC(c3cccc(Nc4ccncc4)c3)=NN2c2ccccc2)cc1` (stereo unspecified), 25.6% (inactive); under `O=C(OCc1nc2nc(Cl)nc(N3CCOCC3)c2[nH]1)n1ccnc1`, -77.1% (active).
As to `CC(=O)O[C@]1(C(C)=O)CC[C@H]2[C@@H]3C=C(Cl)C4=CC(=O)CC[C@]4(C)[C@H]3CC[C@@]21C`, the growth is 115% (inactive).
Regarding `CC(=O)c1c[nH]c2ccc(-c3ccnc(Nc4ccc(NC(=O)C5CCCC5)c(CN5CCOCC5)c4)n3)cc12`, the growth was -54.2% (active).
For the molecule `O=C(N/N=C/c1cccnc1)c1ccccc1Nc1cccc(C(F)(F)F)c1`, the growth was 78.6% (inactive).
Still for that read-out and setting: under `CN1CCN(CCCOc2ccc3ncnc(Nc4ccc(Oc5cccc(C(F)(F)F)c5)c(Cl)c4)c3c2)CC1` stands -87.7% (active); under `CN(C)Cc1c(-c2ccccc2)[nH]c2ccccc12`, 97.4% (inactive).
For the molecule `O=C(OC(OC(=O)c1cc(Cl)cc(Cl)c1)c1cccc2ccccc12)c1ccccc1` (stereo unspecified), the growth was 92.3% (inactive).
With `CCC(C)C(N)C(=O)NNc1n[nH]c(=S)n1N` (stereo unspecified), the growth is 101% (inactive).
With `CC[C@H](C)[C@@H]1NC(=O)[C@H](Cc2ccc(O)cc2)N(C)C(=O)[C@H](Cc2ccccc2)NC(=O)CN(C)C(=O)[C@@H]2CCCN2C(=O)[C@@H](Cc2ccccc2)N(C)C(=O)[C@H](CC(C)C)NC1=O`, the growth was -18.6% (active).
Take `C#CC(=O)Nc1cccc(Nc2nc3c(c(NCc4ccccc4)n2)CCCC3)c1`: the growth was -87.2% (active).
The same measure, in the same setting: under `CCCCCOc1ccc(/C=N/Nc2cc(C)nc3ccc(Br)cc23)cc1` stands -92.9% (active).
On the same count and under the same terms, for `COc1ccc(OC)c(/C=C/[C@H]2O[C@@H](C)[C@H](O)[C@@H]2O)c1` the value was 99.8% (inactive); for `COc1ccc(C(=O)c2cc(C)c(OC)c(C)c2)c(OC)c1O`, 21.5% (inactive).
In the case of `C=C1C(=O)O[C@H]2[C@H]1CC/C(CNC(=O)/C=C/c1ccc(Br)cc1)=C\CC[C@@]1(C)O[C@@H]21`, the growth was -95.2% (active).
Still for that read-out and setting: for `O=C(c1ccccc1)N1N=C(c2ccc(-n3ccc(C(F)(F)F)n3)cc2)CC1c1ccc[nH]1` (stereo unspecified) the value was 80% (inactive).
On to `CS(=O)(=O)Nc1cc(-c2ccc3ncnc(Nc4ccc5[nH]ncc5c4)c3c2)cnc1Cl`, for which the growth is 66.2% (inactive).
Same read-out and setting: under `Nc1ncc(C#Cc2cncc(NC(=O)c3cccc(C(F)(F)F)c3)c2)c2cccnc12` stands 5.77% (active); under `CCOC(=O)Oc1c(OC)cc(C(=O)O[C@@H]2C[C@@H]3CN4CCc5c([nH]c6cc(OC)ccc56)[C@H]4C[C@@H]3[C@H](C(=O)OC)[C@H]2OC)cc1OC`, 14.4% (inactive).
Regarding `O=C1Nc2ccccc2/C1=C\c1cccc(/C=C2/C(=O)Nc3ccccc32)n1`, the growth was -88.2% (active).
`NC(=O)CN1CCN(c2ccccc2Cl)CC1`: the growth was 109% (inactive).
Regarding `CSc1nnc2c(=O)n(C)c(=O)n(C)c2n1`, the growth is 83.5% (inactive).
Turning to `NC(=O)c1cccc(-c2ccccc2N2CCCCC2)c1`, the growth is 98.5% (inactive).
On to `COc1cnccc1-c1nc2ccc3[nH]ncc3c2c2c1CCCC2`, for which the growth is 31.7% (inactive).
Take `c1ccc(-c2nnc(Nc3ccc4c(c3)OCCO4)o2)c(NCc2ccncc2)c1`: the growth was 23.6% (inactive).
As for `CNC(=O)Nc1ccc(-c2nc(N3CCOCC3)nc3c2cnn3C2CCOCC2)cc1`, the growth is 4.58% (active).
Consider `O=C(N/N=C/c1ccc(O)c(O)c1)c1sc2ccccc2c1Cl`, for which the growth is 68.7% (inactive).
On to `COc1cc(C2CC(c3cccc(Nc4ccncc4)c3)=NN2c2ccccc2)cc(OC)c1OC` (stereo unspecified), for which the growth was 33.8% (inactive).
Regarding `Nc1ccccc1NC(=O)c1ccc(CN2CCC/C(=C\c3cccc(Cl)c3)C2=O)cc1`, the growth is 9.7% (active).
As for `C[C@H]1[C@H](C)CC[C@]2(CO)CC[C@]3(C)C(=CC[C@@H]4[C@@]5(C)CCCNC(C)(C)[C@@H]5CC[C@]43C)[C@H]12`, the growth was -94.9% (active).
`O=c1[nH]nc(-c2ccc(Br)cc2)cc1Cc1ccc(O)cc1`: the growth was 97.4% (inactive).
As to `CC1(C)CC[C@]2(C(=O)NCC#CCN3CCOCC3)CC[C@]3(C)C(=CC[C@@H]4[C@@]5(C)Cc6c([nH]c7ccccc67)C(C)(C)[C@@H]5CC[C@]43C)[C@@H]2C1`, the growth is 94.6% (inactive).
As to `COc1ccc(C(=O)/C=C/c2cn(Cc3ccc(Cl)cc3)c3ccccc23)cc1`, the growth was 49.2% (inactive).
With `COC(=O)CCCCCCCCC1(C)C=CC(C(C)O)=CC1` (stereo unspecified), the growth was 96.7% (inactive).
`COc1ccc(-c2nn(Cc3ccccc3)c3c2-c2oncc2CC3)cc1OC`: the growth was 86.2% (inactive).
Take `COc1ccc(CNC(=O)COc2ccc(/C=N/Nc3nc4ccccc4s3)cc2)cc1`: the growth was 46.5% (inactive).

A further assay deals with SK-MEL-28 melanoma. The description is as above. The settings on record: 10 µM unless noted.
As to `COc1ccc(NC(=O)c2sc3nc(C)c(C(O)c4ccc(OC)cc4)cc3c2N)cc1` (stereo unspecified), the growth was 65.8% (inactive).
`N#Cc1c(NC(=O)c2cccc(Br)c2)sc2c1CCCC2`: the growth was 86.3% (inactive).
Turning to `Clc1ccc(C2CC(c3cccc(Nc4ccncc4)c3)=NN2c2ccccc2)cc1` (stereo unspecified), the growth was 9.8% (active).
`O=C(OCc1nc2nc(Cl)nc(N3CCOCC3)c2[nH]1)n1ccnc1`: the growth was -36.5% (active).
As for `CC(=O)O[C@]1(C(C)=O)CC[C@H]2[C@@H]3C=C(Cl)C4=CC(=O)CC[C@]4(C)[C@H]3CC[C@@]21C`, the growth is 119% (inactive).
`CC(=O)c1c[nH]c2ccc(-c3ccnc(Nc4ccc(NC(=O)C5CCCC5)c(CN5CCOCC5)c4)n3)cc12`: the growth is -62.4% (active).
Still for that read-out and setting: for `O=C(N/N=C/c1cccnc1)c1ccccc1Nc1cccc(C(F)(F)F)c1` the value was 85.5% (inactive).
For `CN1CCN(CCCOc2ccc3ncnc(Nc4ccc(Oc5cccc(C(F)(F)F)c5)c(Cl)c4)c3c2)CC1`, the growth is -93.2% (active).
In the case of `CN(C)Cc1c(-c2ccccc2)[nH]c2ccccc12`, the growth was 97.2% (inactive).
The same measure, in the same setting: for `O=C(OC(OC(=O)c1cc(Cl)cc(Cl)c1)c1cccc2ccccc12)c1ccccc1` (stereo unspecified) the value was 111% (inactive); for `CCC(C)C(N)C(=O)NNc1n[nH]c(=S)n1N` (stereo unspecified), 107% (inactive); for `CC[C@H](C)[C@@H]1NC(=O)[C@H](Cc2ccc(O)cc2)N(C)C(=O)[C@H](Cc2ccccc2)NC(=O)CN(C)C(=O)[C@@H]2CCCN2C(=O)[C@@H](Cc2ccccc2)N(C)C(=O)[C@H](CC(C)C)NC1=O`, -43.8% (active).
On to `C#CC(=O)Nc1cccc(Nc2nc3c(c(NCc4ccccc4)n2)CCCC3)c1`, for which the growth was -84.6% (active).
Turning to `CCCCCOc1ccc(/C=N/Nc2cc(C)nc3ccc(Br)cc23)cc1`, the growth is -74.3% (active).
Take `COc1ccc(OC)c(/C=C/[C@H]2O[C@@H](C)[C@H](O)[C@@H]2O)c1`: the growth is 102% (inactive).
For `COc1ccc(C(=O)c2cc(C)c(OC)c(C)c2)c(OC)c1O`, the growth was 48.8% (inactive).
Turning to `C=C1C(=O)O[C@H]2[C@H]1CC/C(CNC(=O)/C=C/c1ccc(Br)cc1)=C\CC[C@@]1(C)O[C@@H]21`, the growth is -66.1% (active).
Take `O=C(c1ccccc1)N1N=C(c2ccc(-n3ccc(C(F)(F)F)n3)cc2)CC1c1ccc[nH]1` (stereo unspecified): the growth is 92.2% (inactive).
Still for that read-out and setting: under `CS(=O)(=O)Nc1cc(-c2ccc3ncnc(Nc4ccc5[nH]ncc5c4)c3c2)cnc1Cl` stands 50.8% (inactive); under `Nc1ncc(C#Cc2cncc(NC(=O)c3cccc(C(F)(F)F)c3)c2)c2cccnc12`, 33.6% (inactive); under `CCOC(=O)Oc1c(OC)cc(C(=O)O[C@@H]2C[C@@H]3CN4CCc5c([nH]c6cc(OC)ccc56)[C@H]4C[C@@H]3[C@H](C(=O)OC)[C@H]2OC)cc1OC`, 83.2% (inactive).
Still for that read-out and setting: under `O=C1Nc2ccccc2/C1=C\c1cccc(/C=C2/C(=O)Nc3ccccc32)n1` stands -88.8% (active); under `NC(=O)CN1CCN(c2ccccc2Cl)CC1`, 110% (inactive); under `CSc1nnc2c(=O)n(C)c(=O)n(C)c2n1`, 95.5% (inactive).
Turning to `NC(=O)c1cccc(-c2ccccc2N2CCCCC2)c1`, the growth was 98.6% (inactive).
For `COc1cnccc1-c1nc2ccc3[nH]ncc3c2c2c1CCCC2`, the growth was 58.6% (inactive).
On to `c1ccc(-c2nnc(Nc3ccc4c(c3)OCCO4)o2)c(NCc2ccncc2)c1`, for which the growth is 63.3% (inactive).
As for `CNC(=O)Nc1ccc(-c2nc(N3CCOCC3)nc3c2cnn3C2CCOCC2)cc1`, the growth was -14.1% (active).
On the same count and under the same terms, for `O=C(N/N=C/c1ccc(O)c(O)c1)c1sc2ccccc2c1Cl` the value was 56.8% (inactive); for `COc1cc(C2CC(c3cccc(Nc4ccncc4)c3)=NN2c2ccccc2)cc(OC)c1OC` (stereo unspecified), 5.22% (active).
On to `Nc1ccccc1NC(=O)c1ccc(CN2CCC/C(=C\c3cccc(Cl)c3)C2=O)cc1`, for which the growth was 48.2% (inactive).
Consider `C[C@H]1[C@H](C)CC[C@]2(CO)CC[C@]3(C)C(=CC[C@@H]4[C@@]5(C)CCCNC(C)(C)[C@@H]5CC[C@]43C)[C@H]12`, for which the growth was -84.9% (active).
Still for that read-out and setting: under `O=c1[nH]nc(-c2ccc(Br)cc2)cc1Cc1ccc(O)cc1` stands 104% (inactive).
Regarding `CC1(C)CC[C@]2(C(=O)NCC#CCN3CCOCC3)CC[C@]3(C)C(=CC[C@@H]4[C@@]5(C)Cc6c([nH]c7ccccc67)C(C)(C)[C@@H]5CC[C@]43C)[C@@H]2C1`, the growth is 67.7% (inactive).
Consider `COc1ccc(C(=O)/C=C/c2cn(Cc3ccc(Cl)cc3)c3ccccc23)cc1`, for which the growth was 80.6% (inactive).
Same read-out and setting: under `COC(=O)CCCCCCCCC1(C)C=CC(C(C)O)=CC1` (stereo unspecified) stands 119% (inactive).
On to `COc1ccc(-c2nn(Cc3ccccc3)c3c2-c2oncc2CC3)cc1OC`, for which the growth is 105% (inactive).
With `COc1ccc(CNC(=O)COc2ccc(/C=N/Nc3nc4ccccc4s3)cc2)cc1`, the growth was 35.2% (inactive).

(Values after PubChem BioAssay (NCI).)
